# Inconclusive results are not listed. Calls of active or inactive are those of the source. Calls follow the shape of the dose curve; as a rule, active = well fitted inhibition curve with a large enough effect; inconclusive = small, poorly fitted or top-dose-only effect; inactive = flat fitted curve, though single readings scatter. Non-standard residues stand in square brackets, D forms with d. Residues, ends and D or L forms follow the SMILES beside them. *: point of attachment. Dolaproine = CO[C@@H]([C@@H]1CCCN1)[C@@H](C)C(=O)O; Dil = CC[C@H](C)[C@H](NC)[C@@H](CC(=O)O)OC; NMe2Val = CC(C)[C@@H](C(=O)*)N(C)C
# Assay: Identification of antibody-drug conjugate (ADC) payloads which are substrates of ATP-binding cassette drug efflux transporters: ABCG2-H460 cell line
# Settings: H460 MX20 (ABCG2) viability, CellTiter-Glo, 48 h
# Source text: Antibody-drug conjugates (ADCs) feature an antibody recognizing a specific protein joined to a potent toxic payload. Numerous antibody-drug conjugates have received FDA approval; however, clinical resistance arises. Resistance mechanisms include decreased expression or mutation of the antibody target, impaired payload release, or increased expression of ATP-binding cassette (ABC) efflux transporters associated with multidrug resistance. We therefore sought to characterize the interaction of ABC multidrug transporters with ADC payloads. We performed a high-throughput screen with 27 common ADC payloads using cells lines expressing ABC transporters P-glycoprotein (P-gp, encoded by ABCB1) or ABCG2 (encoded by ABCG2). Confirmatory assays were also performed using cells transfected to express P-gp, ABCG2, or MRP1 (encoded by ABCC1). Several commonly used ADC payloads were substrates of P-gp, including calicheamicin gamma1, monomethyl auristatin E, DM1, and DM4. All the pyrrolobenzodiazepines tested - SJG136, SGD-1882, SG2057, and SG3199 - were substrates of P-gp, ABCG2, and MRP1. […] These findings highlight the risk of transporter-mediated resistance with certain ADC payloads and underscore the importance of selecting payloads that evade ABC transporter recognition in future ADC development.
# HEK-293 cells were transfected with empty vector (pcDNA) or vector containing the human ABCB1 (MDR-19), ABCG2 (R-5), or ABCC1 gene (MRP1) and were maintained in EMEM with 2 mg/mL G418 added to maintain transporter expression. The HeLa derivative KB-3-1 and the P-gp overexpressing KB-8-5-11 subline were maintained in DMEM; KB-8-5-11 additionally received 100 ng/mL colchicine. H460 parental cells were obtained from the Division of Cancer Treatment and Diagnosis Tumor Repository, National Cancer Institute at Frederick, MD and were cultured in RPMI. The ABCG2 expressing subline H460 MX20 was generated by selecting H460 cells in 20 nM mitoxantrone. Media in all cases was supplemented with 10% FBS and 1% penicillin-streptomycin. We explored 27 common ADC payloads, in two orthogonal, paired cell line sets-a drug selected and transfected set for each transporter--to identify substrates of the ABC transporters P-gp and ABCG2. Compounds were sourced from Levena Biopharma (San Diego, CA), Selleck Chem (Houston, TX), ChemieTek (Indianapolis, IN), or Microsource Discovery Systems (Gaylordsville, CT). Screening was performed as previously described. Briefly, cells were plated at a density of 500 cells/well in 1536 well plates with compounds added using a 1536-head pin tool (Kalypsys, San Diego CA). Cells were incubated with cytotoxic drugs and processed with CellTiter Glo reagent (Promega, Madison, WI) to determine viability after 48 hours. P-gp substrates were identified by comparing compound activity between paired sets of low-expressing (sensitive) and over-expressing (resistant) cell lines.
row,Compound,Potency
1,COc1cc2cc(C(=O)N3C[C@@H](CCl)c4c3cc(O)c3ccccc43)[nH]c2c(OC)c1OC,1.1 nM (active)
2,CC[C@H](C)[C@@H]([C@@H](CC(=O)N1CCC[C@H]1[C@H](OC)[C@@H](C)C(=O)N[C@H](C)[C@@H](O)c1ccccc1)OC)N(C)C(=O)[C@@H](NC(=O)[C@H](C(C)C)N(C)C)C(C)C,1.3 nM (active)
3,CC[C@@]1(O)C(=O)OCc2c1cc1n(c2=O)Cc2cc3ccccc3nc2-1,9.5 nM (active)
4,CC[C@H](C)[C@@H]1NC(=O)CNC(=O)[C@H]2Cc3c([nH]c4cc(O)ccc34)S(=O)C[C@H](NC(=O)CNC1=O)C(=O)N[C@@H](CC(N)=O)C(=O)N1C[C@H](O)C[C@H]1C(=O)N[C@@H]([C@@H](C)[C@@H](O)CO)C(=O)N2 (stereo partly specified),948 nM (active)
5,COc1cccc2c1C(=O)c1c(O)c3c(c(O)c1C2=O)C[C@@](O)(C(=O)CO)CC3OC1CC(N2CCOC(OC)C2)C(O)C(C)O1 (stereo partly specified),3 nM (active)
6,CC[C@H](C)[C@@H]([C@@H](CC(=O)N1CCC[C@H]1[C@H](OC)[C@@H](C)C(=O)N[C@@H](Cc1ccccc1)C(=O)O)OC)N(C)C(=O)[C@@H](NC(=O)[C@H](C(C)C)N(C)C)C(C)C (NMe2Val-V[Dil][Dolaproine]F-OH),42.3 nM (active)

# — PubChem BioAssay AID2061321 (National Center for Advancing Translational Sciences (NCATS), 2025)
